Source: PubChem BioAssay
Compounds with a hit are over-represented: about 3.1% of the library has one in this group of screens.
KKLEB tox: CF airway cell cytotoxicity counter-screen. activity change (cytotoxicity), % at 5 µM. 0.36% of 360,000 active. KKLEB CF airway cells viability, ATPlite luminescence, overnight; active compounds read low; cells stimulated with P. aeruginosa culture filtrate. AID 602141;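 active = corrected activity change at or below -50% at 5 µM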
CF NFkB inh: blocks PAF-induced NF-kB reporter in cystic fibrosis cells; KKLEB NF-kB-GFP reporter, GFP fluorescence overnight; inhibition, % at 5 µM; 0.86% of 360,000 active; AID 588850;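 active = at least 50% inhibition at 5 µM, scaled per plate between neutral and stimulator controls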;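 note: PAF is a Pseudomonas aeruginosa culture filtrate used as stimulus; plate controls were PAF-stimulated DMSO wells for no effect and unstimulated DMSO wells for full effect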
ABHD5 PLIN5 PPI: inhibitors of human ABHD5-perilipin-5 interaction; AID 602281; Q00G26+Q8WTS1; 0.78% of 360,000 active; inhibition, % at 4 µM; Split G. princeps luciferase complementation, luminescence, 4 h;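 active = inhibition above the mean inhibition across every tested compound plus 3 SD, cut at about 22% in these data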;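 note: 0% = DMSO only wells and the 100% control is not disclosed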
Target sequence (Q00G26 whole entry, looked up): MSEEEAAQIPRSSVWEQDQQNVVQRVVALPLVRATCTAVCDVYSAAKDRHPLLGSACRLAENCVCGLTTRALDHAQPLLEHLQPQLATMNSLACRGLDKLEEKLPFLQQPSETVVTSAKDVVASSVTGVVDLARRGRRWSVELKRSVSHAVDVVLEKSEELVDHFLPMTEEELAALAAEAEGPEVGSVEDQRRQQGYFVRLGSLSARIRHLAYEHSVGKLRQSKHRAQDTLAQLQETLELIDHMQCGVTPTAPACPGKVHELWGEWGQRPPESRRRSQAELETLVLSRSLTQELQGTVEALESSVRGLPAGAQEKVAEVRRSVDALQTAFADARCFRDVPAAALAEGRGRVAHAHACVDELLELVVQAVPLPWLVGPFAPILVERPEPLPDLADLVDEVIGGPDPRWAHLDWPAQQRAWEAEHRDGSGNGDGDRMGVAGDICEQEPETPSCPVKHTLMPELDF
Target sequence (Q8WTS1 whole entry, looked up): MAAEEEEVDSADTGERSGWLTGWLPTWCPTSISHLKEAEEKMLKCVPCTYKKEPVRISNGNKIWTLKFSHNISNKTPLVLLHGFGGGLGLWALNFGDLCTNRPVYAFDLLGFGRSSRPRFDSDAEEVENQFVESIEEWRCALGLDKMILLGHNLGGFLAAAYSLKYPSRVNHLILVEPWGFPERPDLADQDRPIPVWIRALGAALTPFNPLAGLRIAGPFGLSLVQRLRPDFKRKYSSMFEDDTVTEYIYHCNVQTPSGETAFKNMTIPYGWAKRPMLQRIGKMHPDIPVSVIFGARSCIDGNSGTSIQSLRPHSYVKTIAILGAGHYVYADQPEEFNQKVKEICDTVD
Peg3 prom inh: reduces Peg3 promoter-driven luciferase expression in HeLa; HeLa PEG-Prom luciferase reporter, luminescence, overnight; inhibition, % at 20 µM; 1.7% of 360,000 active; AID 588405;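 active = inhibition of at least 50% at 20 µM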
HIF-2a block: inhibitors of HIF-2a. 786-0 RCC cells HIF-2a reporter, luciferase luminescence, overnight. inhibition, % at 18.8 µM. 0.72% of 360,000 active;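 active = inhibition of the luminescence signal of 40% or more relative to plate controls, in a single-dose primary screen at 18.75 µM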
MITF TRPM1 inh: MITF TRPM1 promoter inhibition in SK-MEL-5 cells. SK-MEL-5 TRPM1 promoter luciferase, 24 h. inhibition, % at 12.5 µM. 0.83% of 330,000 active;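 active = mean inhibition across replicates of 60% or more, whatever share of single replicates reaches that level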
ABHD5-PLIN5 conf: ABHD5-PLIN5 interaction inhibition, confirmed; shares compounds with ABHD5 PLIN5 PPI; biochemical ABHD5-PLIN5 interaction, luminescence; inhibition, % at 4 µM; 67% of 2,200 active; in the data active = inhibition above about 23%;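 note: 0% = DMSO vehicle wells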
HNF4 split-luc: HNF4 split-luciferase signal hit, counter-screen; 77% of 2,200 active; inhibition, % at 4 µM; shares compounds with ABHD5 PLIN5 PPI; AID 651674; HNF4 dimerization, luminescence, biochemical;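 active = mean inhibition across replicate wells exceeding the computed hit threshold, cut at about 13% in these data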;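 note: light from luciferase halves that rejoin when HNF4 fusion proteins dimerize; 0% = DMSO only wells and the 100% control is not given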
Numbers without * were called inactive; ? = inconclusive; / = no result given.

SMILES	KKLEB tox	CF NFkB inh	ABHD5 PLIN5 PPI	Peg3 prom inh	HIF-2a block	MITF TRPM1 inh	ABHD5-PLIN5 conf	HNF4 split-luc
C=CCNC(=O)/C(C#N)=C/c1c(C)nn(-c2ccc(Cl)cc2)c1Cl	-12	23	34*	6	18	3	41*	45*
O=C(/C=C/c1cccc(Br)c1)N1CCN(c2cccc(C(F)(F)F)c2)CC1	-10	-2	-6	2	20	-8	/	/
Cc1sc2nc3c4ccccc4c(NCc4ccco4)nn3c(=O)c2c1C	-6	-25	32*	-320	-264	-79	46*	63*
CCOC(=O)C1CCN(C(=O)CCc2nnc3ccc(NCc4ccco4)nn23)CC1	-9	37	51*	-4	-9	2	13	12
COc1ccc(/C=C/C(=O)c2ccncc2)c2ccccc12	-12	13	56*	23	19	6	84*	79*
O=C(CCl)N(C/C=C/c1ccccc1)c1ccc2c(c1)OCCO2	-100*	92*	25*	-59	-56	4	24*	29*
C=CCNc1nc2cc(-c3cccc(NC(C)=O)c3)sc2c(=O)n1C	-10	19	1	-49	-139	/	/	/
O=C(O)C1=C[C@H](c2ccc(C(F)(F)F)cc2)C[C@H](OCCCCO)O1	-8	10	8	7	7	-11	/	/
O=C(NCc1ccccc1)C(CCc1ccccc1)n1c(=O)c(-c2ccccc2)nc2ccccc21 (stereo not given)	/	/	38*	/	20	/	41*	28*
O=C(/C=C/c1ccccc1)c1ccc2c(c1)OCCCCO2	-12	-17	24*	-169	-123	-92	53*	43*
O=C(NC1CCCCC1)C(c1ccc(O)cc1)N(C(=O)c1cnccn1)c1cccc(F)c1 (stereo not given)	6	-10	-6	-7	-4	-2	/	/
COc1ccc(-c2cc3ccccc3oc2=O)cc1	-6	-8	-10	-284	-271	-40	/	/
N#C/C(=C\c1ccc(N2CCOCC2)o1)C(=O)NCCc1ccccc1	5	-15	25*	-68	-106	-16	19	32*
COc1cc(OC)cc(-c2c(C#Cc3ccsc3)c3cc(-c4ccc5c(c4)OCO5)ccc3n2C)c1	13	7	98*	-15	10	1	6	1
CCCc1nc2sc3ccccc3c(=O)c2c(=O)n1Cc1ccco1	1	-18	28*	7	-32	16	52*	74*
Cc1nn(C)cc1CNC(=O)c1ccc(F)cc1	-1	-8	-5	-1	0	1	/	/
CC1=C(C)/C(=N\OS(=O)(=O)c2ccc(C)cc2)C=CC1=O	-36	72*	61*	106*	88*	48	67*	96*
CN(C)CCn1c(=O)n(Cc2ccccc2)c(=O)c2c3c(sc21)CCCCC3	-30	3	6	10	18	7	/	/
O=C(NCc1csc(-c2cccs2)n1)Nc1cccc(Cl)c1	3	-9	-5	6	-5	-2	/	/
COc1ccc(Cc2nc3ccc(C(=O)NCc4cccc(C)n4)cc3o2)cc1OC	-12	-12	-1	-28	-62	/	/	/
O=C(Nc1cccc(-c2cccc(Cl)c2)c1)C1CCN(Cc2ccc(CO)o2)CC1	-24	40	27*	54*	-14	-2	10	-1
Cc1nc(NC(=O)/C=C/c2ccccc2)n[nH]1	-4	44	25*	92*	21	?	42*	38*
COc1ccc(NC(=O)C2CCCN2C(=O)Nc2ccc(OC)cc2)cc1 (stereo not given)	1	-3	8	1	14	0	/	/
CCOC(=O)c1c(NC(C)=O)sc2c1CCC(C=O)=C2Sc1ccccc1	-9	-13	65*	99*	27	11	76*	17*
COc1ccc(NC(=O)N(C)C[C@H]2OCc3cnnn3CCCC(=O)N([C@@H](C)CO)C[C@H]2C)cc1	9	-23	7	-23	10	/	/	/
SMILES	KKLEB tox	CF NFkB inh	ABHD5 PLIN5 PPI	Peg3 prom inh	HIF-2a block	MITF TRPM1 inh	ABHD5-PLIN5 conf	HNF4 split-luc
CC1=NN(c2ccccc2)C(=O)/C1=C\C=C1/N(C)c2ccccc2C1(C)C	7	-8	26*	3	3	9	21	23*
COc1ccc(C)cc1S(=O)(=O)N(CC(=O)Nc1cccc([N+](=O)[O-])c1)c1ccc(C)c(C)c1	-8	23	0	8	22	-8	/	/
CC(C)c1ccc(OCC(=O)NC2CC(C)(C)NC(C)(C)C2)c(Br)c1	3	-3	4	1	-15	-20	/	/
COC(=O)c1cscc1S(=O)(=O)Cc1ccccc1	2	5	-1	0	0	-8	/	/
CC(C)N1CCC2(CC1)N=C(c1ccc3c(c1)OCO3)CC(c1cc(Cl)ccc1O)N2 (stereo not given)	-31	27	75*	101*	-128	-12	31*	62*
N#C/C(=C/c1ccc(N2CCCCCC2)o1)c1ccc(Cl)cc1	-40	71*	78*	97*	45*	-19	82*	111*
O=C(/C=C\c1ccco1)c1ccc(NC(=O)c2ccco2)cc1	-7	21	25*	-113	-154	-41	49*	47*
COc1ncnc2c1sc1nc(-c3ccccc3)c3c(c12)CCCC3	17	19	4	18	-10	-12	/	/
CCN(CC)C(=O)CSc1nc2ccccc2c(=O)n1OC(C)C	-7	0	24*	26	3	5	1	-2
Cc1[nH]nc2c1C(c1ccc(-c3ccccc3C#N)o1)C(C#N)=C(N)O2 (stereo not given)	-19	-6	-2	6	-6	-13	/	/
Cc1c(Nc2ccc(C=O)cc2)c(=O)n(-c2ccccc2)n1C	2	-15	4	-3	6	1	/	/
N#CCc1nn(-c2ccccc2)c2ncnc(N)c12	3	-6	-2	0	21	4	/	/
Cc1ccc2nc(N(CCCN(C)C)C(=O)c3ccc(Br)s3)sc2c1	-6	-6	30*	-36	-15	-6	13	2
CN(C)c1ccc2cc(S(=O)(=O)O)cc(O)c2c1	13	-6	26*	20	6	-7	9	13*
